In the library only some 11% were active in any assay of this set; here they are far more common.
MCF10A rerep – inducers of DNA re-replication in MCF 10A breast cells; MCF 10A DNA re-replication, Hoechst nuclear intensity, 48 h; Potency, µM (series often up to 46.1 µM), for inactives: at the highest dose activity, positive = re-replication, most hits filed as activators; actives 2.9% (n = 350,000); AID 624296; note: potency is the fitted concentration of half-maximal effect; % of control where 0% means no effect; nearly all actives have a fitted effect of over 50% in size
IL-1B inflam inh – inhibitors of inflammasome signaling (IL-1 beta secretion); THP-1 LPS/ATP IL-1B secretion, AlphaLISA, 16 h; hits give low values; activity change, % at 57.5 µM; actives 4.7% (n = 360,000); AID 743279; in the data active = activity change below about -50%; inconclusive = mostly about -30% to -49%; note: % is set by controls: 0 for no effect and ±100 for the full control effect
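THP-1 cells pretreated 1 hr with compounds (up to 57.5 uM final), then stimulated with LPS (250 ng/mL final) plus ATP (1.25 mM final); secreted IL-1B measured by AlphaLISA after 16 hr, decreased signal indicating inhibition.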
Gal4-VP16 FLuc – inhibits Gal4-VP16 luciferase reporter, ROR gamma counter-screen; Potency, µM (titrated, usually from 53.6 µM), inactives show at the highest dose activity, negative = inhibition, hits mostly inhibitors; actives 3.5% (n = 310,000); Drosophila S2 Gal4-VP16 UAS-luciferase, luminescence, 20 h;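 note: Gal4-VP16 expression switched on by copper sulfate through the metallothionein promoter; potency is the fitted concentration of half-maximal effect; % is set by controls: 0 for no effect and ±100 for the full control effect; nearly all actives have a fitted effect of over 50% in size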
RORg inh – blocks mouse ROR gamma transcriptional activity; P51450; Drosophila S2 Gal4-RORgamma UAS-luciferase reporter, 20 h; Potency, µM (doses to about 53.6 µM), for inactives: at the highest dose activity change, negative = inhibition, usual class: inhibitors; actives 5.4% (n = 310,000); note: potency is the fitted concentration of half-maximal effect; % is set by controls: 0 for no effect and ±100 for the full control effect; nearly all actives have a fitted effect of over 60% in size
Target sequence (P51450 whole entry, looked up, the tested form may be a part): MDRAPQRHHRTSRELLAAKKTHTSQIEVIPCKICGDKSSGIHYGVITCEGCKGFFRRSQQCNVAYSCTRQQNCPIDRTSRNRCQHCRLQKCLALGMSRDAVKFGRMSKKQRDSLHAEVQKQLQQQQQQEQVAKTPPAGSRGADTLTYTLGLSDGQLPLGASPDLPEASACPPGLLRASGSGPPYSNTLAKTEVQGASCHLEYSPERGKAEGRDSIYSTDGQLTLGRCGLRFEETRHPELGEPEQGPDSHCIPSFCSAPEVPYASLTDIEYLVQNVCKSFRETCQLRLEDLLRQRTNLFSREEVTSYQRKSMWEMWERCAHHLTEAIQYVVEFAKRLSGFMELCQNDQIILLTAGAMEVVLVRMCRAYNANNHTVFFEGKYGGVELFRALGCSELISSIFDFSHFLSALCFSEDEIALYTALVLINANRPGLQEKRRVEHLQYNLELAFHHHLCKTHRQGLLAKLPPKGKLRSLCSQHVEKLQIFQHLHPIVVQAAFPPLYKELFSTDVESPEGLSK
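Luciferase reporter read in Schneider cells carrying Gal4-RORγ (mouse) and UAS-Photinus luciferase; cells given compound 1 h before 700 uM copper sulfate induction, then incubated 20 h at ambient temperature.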
SW480 rereplic – inducers of DNA re-replication in SW480 colon cancer cells; SW480 DNA re-replication, Hoechst DNA content imaging, 48 h; Potency, µM (top dose mostly 46.1 µM), for inactives: at the highest dose re-replication activation, actives largely listed as activators; actives 1.8% (n = 340,000); note: potency is the fitted concentration of half-maximal effect; % of control where 0% means no effect; nearly all actives have a fitted effect of over 55% in size
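Hoechst fluorescence of nuclei (405 nm excitation, 500-530 nm emission) measured by plate-scanning imager after 48 hr compound exposure at 37 C; re-replication scored as increased number of nuclei with elevated intensity.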
Active calls of the source: *; ? = inconclusive; · = no result shown; [ ] = another dose, or the depositor's remark. Unless noted, calls come from the whole dose curve; as a rule, active = well fitted curve in the direction sought with a large enough effect; inconclusive = small, poorly fitted or top-dose-only effect, or another doubt; inactive = no such curve, though single readings can be large; an effect the other way counts as inactive or inconclusive.

SMILES	MCF10A rerep	IL-1B inflam inh	Gal4-VP16 FLuc	RORg inh	SW480 rereplic
Oc1ccc(/C(Cc2ccccn2)=N\Nc2ccccc2)c(O)c1	?	-179.7*	3.1%[10 µM]	3.6%	?
COc1ccc(OC)c(-c2nn(-c3ccccc3)cc2C(=O)NCC(c2ccco2)N2CCCC2)c1 (centres undefined)	3.5%	-19.7	·	·	-7.1%
O=C(NCc1cccs1)Nc1cccc(Cl)c1	-2.2%	-8.1	·	·	-7.5%
C(=C\c1nnc2c3ccccc3ncn12)/c1ccccc1	6.51µM*	45.0	?	?	?
Cc1ccc(C(=O)c2cc([N+](=O)[O-])ccc2N2CCCCC2)cc1C	?	0.0	-11.1%	-7.9%[10 µM]	1.84µM*
COc1cccc(C(=O)/C=C/Nc2cc(C)ccc2O)c1	100.2%	-28.0	?	?	18.4µM*
COc1ccccc1-c1cnc(C(O)c2ccc(F)c(F)c2)[nH]1 (centres undefined)	·	13.0	·	·	·
COc1cc(/C=N/NC(=O)c2cc(-c3ccc4c(c3)OCO4)n[nH]2)ccc1O	5.5%	-154.5*	?	-37.8%	-0.2%
O=C(COC(=O)CNC(=O)c1ccccc1F)Nc1ncc(Cl)cc1Cl	1.4%	-16.4	·	·	-38.0%
Cc1ccc(/C=N/NC(=O)c2nnn(-c3nonc3N)c2CNc2ccccc2)cc1	15.4%	15.3	-11.2%	-35.5%	23.0%
COc1ccc(C(=O)c2sc(Nc3cccc(OC)c3)c(C(=O)Nc3cccc(C)c3C)c2N)cc1	1.46µM*	68.2	4.3%	22.3%	?
Cc1c(C(=O)NNC(=O)c2csc(N3CCOCC3)n2)oc2ccccc12	14.6µM*	0.0	·	·	0.9%
CC(C)C(NS(=O)(=O)c1ccccc1)C(=O)N1CCN(C(=O)c2ccco2)CC1 (centres undefined)	-10.2%	1.9	4.7%	-11.4%	2.5%
COc1ccc(C(=O)c2ccc(OC)c(OC)c2)cc1OC	12.3%	-0.4	-16.3%	4.0%	5.7%
Cc1cccc(C(=O)Nc2ccc(C(=O)N/N=C/c3ccco3)cc2)c1	0.0%	-6.2	·	·	-1.8%
Cc1ccc(COc2cccc(/C=N/NC(=O)c3nnn(-c4nonc4N)c3C)c2)cc1	2.59µM*	-15.8	-5.9%	19.6%	-8.3%
O=C(NCC1CCCCC1)c1ccc(F)c(S(=O)(=O)N2CCOCC2)c1	5.3%	7.2	·	·	?
O=C(c1cccc(Cl)c1)N1CCCC(C(=O)N2CCN(c3ccccc3)CC2)C1 (centres undefined)	1.4%	-12.5	0.5%	2.2%	2.1%
CN(C)CCOC1c2ccccc2CCc2ccc3ccccc3c21 (centres undefined)	9.6%	-85.7*	·	·	8.0%
COc1cccc(-c2nc(C(=O)NCCCN3CCOCC3)cc3c2[nH]c2ccccc23)c1	?	-64.1*	-26.3%	0.9%	?
NC(=O)CSc1nnc(-c2cccc(S(=O)(=O)N3CCOCC3)c2)n1C1CCCCCC1	?	0.0	-6.3%	-14.2%	?
CC(C)CC(=O)NC(=S)Nc1nc(-c2cccc3ccccc23)cs1	?	22.9	12.6µM*	3.16µM*	?
CC(C)N1CCC(C)(C(=O)Nc2ccccc2Oc2ccccc2)C1 (centres undefined)	·	5.9	·	·	·
O=C(c1ccc(Cl)c(S(=O)(=O)N2CCCC2)c1)N1CCCCC1	-17.7%	4.8	3.9%	-1.1%	-2.5%
O=C(OCCCCN1C(=O)c2ccccc2C1=O)c1n[nH]c2ccccc12	-188.9%[0.0737 µM]	12.3	31.6µM*	-110.4%	1.9%
Cc1csc(NC(=O)CCCC(=O)O)c1-c1nc2ccccc2s1	10.9%	·	?	-9.7%	14.6µM*
CCCCOc1ccc(C(=O)NCC(=O)OC2CCOC2=O)cc1 (centres undefined)	3.26µM*	-0.5	-12.3%	-14.1%	?

Compound activity as filed in PubChem BioAssay.
